Measurements taken from the supplement of paper PMC10981050.
Values joined by “and” are separate entries in the source; they are usually repeats but may differ in a detail not shown here. Equal values may be shown once. Where a name gives a salt, the structure may show the parent alone.

How the values were obtained:
Assay in all cases: cell viability relative to vehicle control; higher = less cytotoxic
Conditions in all cases: 10 µM
[1] = tested on: K562
Method in brief: (§1)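 CRISPR-edited SRSF2 P95 mutant and isogenic wild-type clones of four leukaemia lines were screened against Selleck bioactive, kinase and epigenetic probe libraries, with identity-inconsistent compounds removed. Compounds were acoustically dispensed into 384-well plates at a single 10 µM dose, with 2000 cells in 50 µL medium per well. After 48 h, supernatant was removed and CellTiter-Glo luminescence was read. Viability was expressed as percent of the on-plate DMSO vehicle control, analysed in Genedata Screener.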

[2] = tested on: MARIMO
Method in brief: as §1

[3] = tested on: MOLM14
Method in brief: as §1

[4] = tested on: OCI-AML2
Method in brief: as §1

SMILES	cell viability ([1]; SRSF2 genotype: SRSF2 P95H/wt)	cell viability ([1]; SRSF2 genotype: SRSF2 wt/wt)	cell viability ([2]; SRSF2 genotype: SRSF2 P95H/wt)	cell viability ([2]; SRSF2 genotype: SRSF2 wt/wt)	cell viability ([3]; SRSF2 genotype: SRSF2 P95H/wt)	cell viability ([3]; SRSF2 genotype: SRSF2 wt/wt)	cell viability ([4]; SRSF2 genotype: P95H/wt)	cell viability ([4]; SRSF2 genotype: wt/wt)
c1ccc(Cn2c(-c3ccc(OCC(C4CCNCC4)n4c(-c5ccccc5)nc5ccccc54)cc3)nc3ccccc32)cc1 (stereo not given) [Deltarasin]	0.43% and 0.39%	0.44%	0.34%	0.33%	0.28%	0.28%	0.24%	0.3%
COC(=O)C1=C(C)NC(C)=C(C(=O)OCC(C)C)C1c1ccccc1[N+](=O)[O-] (stereo not given) [Nisoldipine]	80.1% and 83.8%	80.3%	56.3%	58.6%	41.7%	34.7%	41.2%	55.3%
C[C@](N)(Cc1ccc(O)c(O)c1)C(=O)O [Methyldopa (Aldomet)]	90.6% and 100%	100%	97.2%	104%	98.3%	101%	98.4%	96.6%
CCC[C@H](N[C@H]1CCc2cc(F)cc(F)c2C1)C(=O)Nc1cn(C(C)(C)CNCC(C)(C)C)cn1	78% and 88.1%	88.7%	74.3%	86.2%	78%	88.8%	73.3%	72.3%
Cc1nc(=O)c2cc(CN(C)c3ccc(C(=O)N[C@@H](CCC(=O)O)C(=O)O)s3)ccc2[nH]1 [Raltitrexed (Tomudex)]	94.9% and 108%	58.7%	94.3%	105%	104%	80.6%	106%	118%
Cc1cc2c(s1)Nc1ccccc1N=C2N1CCN(C)CC1 [Olanzapine (Zyprexa)]	95.8% and 89.5%	90.7%	92.5%	102%	93.8%	95.8%	81.7%	92.2%
Cc1ccc(Nc2c(F)cccc2Cl)c(CC(=O)O)c1 [Lumiracoxib (COX-189)]	96% and 98.3%	96.3%	98.9%	96%	100%	93.4%	109%	101%
C[C@H]1[C@H](C)CC[C@]2(C(=O)O)CC[C@]3(C)C(=CC[C@@H]4[C@@]5(C)CCC(=O)C(C)(C)[C@@H]5CC[C@]43C)[C@H]12 [Ursonic acid]	37.2% and 50.8%	55.8%	27.6%	19%	28.4%	19.4%	24.6%	16.9%
CN(C)c1cccc(-c2c3c(=O)n(-c4ccccc4Cl)[nH]c3cc(=O)n2C)c1	100% and 98.2%	101%	109%	126%	104%	99.7%	101%	114%
CC(C(=O)O)c1ccc(-c2ccccc2)c(F)c1 (stereo not given) [Flurbiprofen]	107% and 105%	103%	106%	99%	104%	105%	108%	102%
CN[C@@H](C)C(=O)N[C@H](C(=O)N1CCC[C@H]1C(=O)N[C@H]1c2ccccc2C[C@H]1OCC#CC#CCO[C@@H]1Cc2ccccc2[C@@H]1NC(=O)[C@@H]1CCCN1C(=O)[C@@H](NC(=O)[C@H](C)NC)C1CCCCC1)C1CCCCC1	0.57% and 0.73%	0.61%	0.76%	0.89%	0.51%	0.62%	0.56%	0.58%
CNC(=O)c1nn(C)c2c1C(C)(C)Cc1cnc(Nc3ccc(N4CCN(C)CC4)cc3)nc1-2	34% and 36.5%	25.2%	21.4%	22.6%	16%	5.62%	13.8%	19.4%
O=C(c1cn(Cc2cncn2Cc2ccc(Br)cc2)cc1-c1cccc2ccccc12)N1CCOCC1	48.4% and 62.4%	47.2%	34.1%	36.4%	35.1%	39.1%	25.7%	32.2%
Oc1ccc(Nc2nc(-c3ccc(Cl)cc3)cs2)cc1	49.4% and 65.5%	66.4%	38.8%	36.5%	40.9%	39.6%	42.1%	42.1%
CC(=O)OCC(=O)[C@@]1(O)CC[C@H]2[C@@H]3CCC4=CC(=O)C=C[C@]4(C)[C@H]3[C@@H](O)C[C@@]21C [Prednisolone acetate (Omnipred)]	87.3% and 81.8%	84.8%	86.1%	84%	80.5%	80.3%	73.3%	87%
CN1CCCN(C(=O)c2cccc(-c3ccc(/C=C4/C(=O)Nc5ccc(Cl)cc54)o3)c2)CC1	0.32%	0.41%	0.26%	0.37%	0.32%	0.29%	0.21%	0.42%
CC[C@@H]1C(=O)N(C)c2cnc(Nc3ccc(C(=O)N[C@H]4CC[C@H](N5CCN(CC6CC6)CC5)CC4)cc3OC)nc2N1C(C)C [BI6727 (Volasertib)]	3.41% and 6.94%	9.46%	12.2%	16.7%	3.23%	0.61%	4.52%	11.5%
N/N=c1\[nH][nH]/c(=N\N)c2ccccc12 [Dihydralazine sulphate]	93.9% and 93.2%	95.5%	95.3%	94.3%	106%	103%	93%	95.4%
C[C@H]1[C@H](OC(=O)CCC(=O)O)O[C@@H]2O[C@@]3(C)CC[C@H]4[C@H](C)CC[C@@H]1[C@@]24OO3 [Artesunate]	43.3% and 38.6%	41.2%	42.7%	37.8%	34.5%	28.3%	2.96%	17.9%
CN[C@@H](C)C(=O)N[C@H]1CN(C(=O)CC(C)C)CC[C@H]2CC[C@@H](C(=O)NC(c3ccccc3)c3ccccc3)N2C1=O	69.6% and 74.7%	72.8%	64.5%	46.6%	0.57%	0.76%	60.2%	39.2%

SMILES	cell viability ([1]; SRSF2 genotype: SRSF2 P95H/wt)	cell viability ([1]; SRSF2 genotype: SRSF2 wt/wt)	cell viability ([2]; SRSF2 genotype: SRSF2 P95H/wt)	cell viability ([2]; SRSF2 genotype: SRSF2 wt/wt)	cell viability ([3]; SRSF2 genotype: SRSF2 P95H/wt)	cell viability ([3]; SRSF2 genotype: SRSF2 wt/wt)	cell viability ([4]; SRSF2 genotype: P95H/wt)	cell viability ([4]; SRSF2 genotype: wt/wt)
CN(C)CC/C=C1/c2ccccc2Sc2ccc(Cl)cc21 [Chlorprothixene]	80.1% and 80.7%	87.8%	78.3%	76.7%	66.2%	82.1%	66.6%	68.2%
O=c1ccoc2cc(O)ccc12 [7-Hydroxy-4-chromone]	102% and 95.6%	93.5%	99.1%	104%	98.9%	104%	97.1%	96.3%
COC(=O)c1cc(O)c(O)c(O)c1 [Methyl gallate]	103% and 104%	96.7%	89.7%	101%	90.6%	104%	96.9%	110%
COc1cc2c(cc1OC)[C@@H]1Cc3ccc(OC)c(OC)c3CN1CC2 [Rotundine]	87.8% and 98.4%	101%	98.2%	91.1%	94%	95.2%	95.1%	90.4%
CCC(=O)NCC[C@@H]1CCc2ccc3c(c21)CCO3 [Ramelteon]	105% and 104%	97.6%	91.7%	101%	107%	98.8%	93.7%	99.4%
Cn1c(=O)c(Oc2ccc(F)cc2F)cc2cnc(NC(CCO)CCO)nc21	91.7% and 92.6%	90.4%	98.9%	97.2%	92.2%	99.8%	96.2%	92.2%
CC1=C(/C=C/C(C)=C/C=C/C(C)=C/C=C/C=C(C)/C=C/C=C(C)/C=C/C2=C(C)C(=O)[C@@H](O)CC2(C)C)C(C)(C)C[C@H](O)C1=O [Astaxanthin]	104%	106%	98.3%	96.9%	102%	101%	89.8%	99.8%
C=C1/C(=C\C=C2/CCC[C@]3(C)[C@@H]([C@H](C)CCCC(C)(C)O)CC[C@@H]23)C[C@@H](O)C[C@@H]1O [Calcitriol (Rocaltrol)]	81.2% and 89.8%	88.2%	66.9%	66.5%	65.4%	62.6%	64.9%	76.3%
CC(C)CN(CC(=O)N1CCN(CC(OCc2ccc3ccccc3c2)c2ccc(Cl)cc2Cl)CC1)CC(C)C (stereo not given)	73.4% and 83%	79.2%	54.3%	43.2%	56.2%	71%	36%	41.8%
C[C@@H]1O[C@@H](OC[C@H]2O[C@@H](Oc3cc(O)c4c(c3)O[C@H](c3ccc(O)cc3)CC4=O)[C@H](O)[C@@H](O)[C@@H]2O)[C@H](O)[C@H](O)[C@H]1O [Narirutin]	96.8% and 92.1%	92.3%	98.2%	97.5%	98.9%	96.8%	101%	99.4%
COc1cc(N2CCN(C)CC2)ccc1Nc1nccc(-c2cn(C)c3cnccc23)n1	63.7% and 63.4%	79.2%	41%	39.1%	3.24%	1.65%	6.46%	11.4%
CC[C@@H]1/C=C(\C)C[C@H](C)C[C@H](OC)[C@H]2O[C@@](O)(C(=O)C(=O)N3CCCC[C@H]3C(=O)O[C@H](/C(C)=C/[C@@H]3CC[C@@H](O)[C@H](OC)C3)[C@H](C)[C@@H](O)CC1=O)[C@H](C)C[C@@H]2OC [Ascomycin (FK520)]	75.8% and 83%	83.6%	86.6%	96.8%	89.1%	89.1%	95.8%	93.5%
N#Cc1ccc(-c2c(-c3ncn[nH]3)sc(N3CCOCC3)c2C#N)c(F)c1	60.4% and 73.5%	68.2%	47.4%	39%	27.8%	28.3%	9.07%	24%
CC(=O)[C@H]1CC[C@H]2[C@@H]3CC=C4C[C@@H](O)CC[C@]4(C)[C@H]3CC[C@]12C [Pregnenolone]	103% and 108%	107%	103%	105%	101%	105%	100%	107%
O=C(NO)c1ccc(CC(=O)N(CCO)c2ccccc2)cc1	87.2% and 92.2%	86.2%	78.9%	90.4%	71.9%	73.6%	77.2%	81.6%
CC(C)=CCc1cc2c(cc1O)O[C@H](c1ccc(O)cc1)CC2=O [Bavachin]	95.2% and 87.3%	100%	96.5%	99.5%	111%	109%	101%	114%
COc1cc(O)c2c(c1)C(=O)c1cc(C)cc(O)c1C2=O [Rheochrysidin (Physcione)]	96.9% and 101%	95.5%	98.4%	111%	102%	103%	92.5%	102%
CCCCCCCCCCCC[N+](C)(C)CCOc1ccccc1 [Domiphen Bromide]	7.02% and 4.79%	5.16%	0.45%	0.55%	0.35%	0.39%	0.4%	0.43%
O=C1CN(/N=C/c2ccc(-c3ccc([N+](=O)[O-])cc3)o2)C(=O)N1 [Dantrolene sodium hemiheptahydrate]	93.8% and 97.3%	104%	96.4%	104%	100%	101%	100%	94.3%
CCCN[C@H]1CCc2nc(N)sc2C1 [Pramipexole dihydrochloride]	103% and 96.9%	110%	103%	94.2%	79.1%	97.8%	103%	111%
